Reference: PubChem BioAssay (NCI)
About 83,000 compounds went through this panel and 20% of them were active in at least one assay; those are over-represented in the sample as a whole.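 Results are percent growth after 48 hours of single-concentration exposure. 100 means growth as in untreated cells, lower positive values show inhibition; negative values down to -100 show cell death.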 Active and inactive are the calls of the source. How the source made its calls: active means growth percent below 10; inactive means the rest.

How the values were obtained:
Assay in all cases: NCI-60 one-dose screen, 48 h (100 = growth as untreated, 0 = no growth, -100 = all killed)
[1] = system: SR leukemia; details: 10 µM unless noted
[2] = system: RPMI-8226 leukemia; details: 10 µM unless noted
[3] = system: OVCAR-8 ovarian; details: 10 µM unless noted
[4] = system: OVCAR-5 ovarian; details: 10 µM unless noted
[5] = system: OVCAR-4 ovarian; details: 10 µM unless noted
[6] = system: SK-OV-3 ovarian; details: 10 µM unless noted
[7] = system: IGROV1 ovarian; details: 10 µM unless noted
[8] = system: OVCAR-3 ovarian; details: 10 µM unless noted
[9] = system: HS 578T breast; details: 10 µM
[10] = system: NCI/ADR-RES ovarian; details: 10 µM unless noted
[11] = system: T-47D breast; details: 10 µM unless noted
[12] = system: BT-549 breast; details: 10 µM unless noted
[13] = system: MDA-MB-435 melanoma; details: 10 µM unless noted
[14] = system: SW-620 colon; details: 10 µM unless noted
[15] = system: MCF7 breast; details: 10 µM unless noted
[16] = system: HCT-116 colon; details: 10 µM unless noted
[17] = system: HCC-2998 colon; details: 10 µM
[18] = system: KM12 colon; details: 10 µM unless noted

Measured: growth

CCc1nc2cc(/C=C/C(=O)NO)ccc2c(=O)n1CCc1ccc(OC)cc1
active: [6] 6.67% | [8] -1.22% | [10] 9.39% | [11] -2.1% | [13] 7.73% | [14] 5.44% | [16] 1.28%
inactive: [1] 14.3% | [2] 10.3% | [3] 15.3% | [4] 24.2% | [5] 39.1% | [7] 40.9% | [9] 41.8% | [12] 55.1% | [15] 10.5% | [17] 48% | [18] 23.7%

C=CCCCC(=O)CCC(=O)OCC1O[C@@H](O[C@@H]2C(O)[C@@H](OC(C)=O)C(C)O[C@H]2O[C@H](CC=C)CCCCC)C(O)[C@@H](OC(=O)/C(C)=C/C)[C@@H]1OC(=O)/C=C/c1ccccc1 (some centres undefined)
inactive: [3] 42.1% | [4] 53.5% | [5] 42.4% | [6] 40.6% | [7] 35.1% | [8] 26% | [9] 35.9% | [10] 49.2% | [12] 16.7% | [14] 30.6% | [15] 17.6% | [16] 13.7% | [17] 44.1% | [18] 22.3%
active: [1] -12.4% | [2] -1.27% | [11] -5.16% | [13] 9.15%

CN1CCN(CCCOc2cccc3nc(Nc4ccc(Cl)c(C(F)(F)F)c4)ccc23)CC1
active: [1] -33.3% | [8] -4.07% | [10] -0.603% | [13] -21.4% | [14] -54.8% | [15] -67.3% | [16] -82.7% | [17] -90.8% | [18] -78%
inactive: [2] 10.6% | [3] 13.9% | [4] 17.9% | [5] 42.1% | [6] 52.5% | [7] 55.4% | [9] 32.6% | [11] 16.4% | [12] 59.1%

C=C1[C@@H](O)C[C@H]2C(C)(C)C[C@H](Cl)C[C@]2(C)[C@H]1C[C@H](O)[C@H]1CC(=O)NC1=O
active: [1] 7.18% | [2] -0.0704% | [3] -18% | [4] -10.8% | [5] -36.3% | [6] -29.7% | [7] -15.4% | [8] -27.4% | [9] -15.7% | [10] -2.98% | [11] -20.3% | [12] -24.1% | [13] -44.6% | [14] -1.83% | [15] -18.8% | [16] -28.8% | [17] -44.9% | [18] -18%

CCCCCCCC(=O)SCC/C=C/[C@@H]1CC(=O)NCc2cc(ccn2)C2=N[C@@](C)(CS2)C(=O)N[C@@H](C(C)C)C(=O)O1
active: [3] 6.26% | [4] 2.85% | [6] -22.6% | [7] -8.98% | [8] -22.9% | [9] -8.43% | [10] 4.18% | [11] -6.31% | [13] -22.1% | [14] -1.73% | [16] -17.2% | [17] -67.8% | [18] -3.5%
inactive: [1] 14.3% | [2] 13.6% | [5] 10.9% | [12] 36.4% | [15] 14.1%

CCNCCNc1cc(-c2ccc(Cl)c(Cl)c2)c(C#N)c2nc3ccccc3n12
active: [1] -30.9% | [2] -39.2% | [3] -66% | [4] -76% | [5] -78.4% | [6] -94.1% | [7] -70.7% | [8] -94% | [9] -45.7% | [10] -73.4% | [11] -60.8% | [12] -70.5% | [13] -95% | [14] -67.3% | [15] -72% | [16] -87.3% | [17] -87.1% | [18] -86.6%

CCCc1cc2cc(-n3nc(C)c4c3CC(C)(C)CC4=O)cc(NC3CCC(O)CC3)c2c(=O)[nH]1 (centres undefined)
active: [6] 6.8% | [18] 4.71%
inactive: [1] 23.8% | [2] 15.2% | [3] 33% | [4] 50.5% | [5] 64.7% | [7] 36.9% | [8] 23.2% | [9] 47.4% | [10] 45.5% | [11] 38.2% | [12] 29.2% | [13] 20.8% | [14] 24.9% | [15] 25.4% | [16] 11.3% | [17] 24.7%

Cc1cc(N(CCNc2ccnc3cc(Cl)ccc23)Cc2ccc3c(c2)OCO3)nc(N2CCCC2)n1
inactive: [4] 20.6% | [6] 40.9% | [10] 31.1% | [18] 44.9%
active: [1] -46.7% | [2] -27.3% | [3] 7.4% | [5] -44.9% | [7] -14.4% | [8] -30.7% | [9] 6.29% | [11] -36.4% | [12] -7.74% | [13] -69.5% | [14] 8.91% | [15] 7.77% | [16] -68.8% | [17] -24.4%

COc1ccc(CCCc2c3[n+](cc4c(OC)c(OC)ccc24)CCc2cc4c(cc2-3)OCO4)cc1
inactive: [1] 37.6% | [2] 20.5% | [3] 48.1% | [4] 86.6% | [5] 54.5% | [6] 77.5% | [7] 53.9% | [8] 30% | [9] 97.2% | [10] 93.7% | [11] 15.6% | [12] 41.8% | [13] 39.7% | [14] 68.9% | [15] 93.7% | [17] 74% | [18] 30.8%

C=C1C(=O)O[C@H]2[C@H]1CC/C(Cn1cc(-c3cc(C)c(C)cc3C)nn1)=C\CC[C@@]1(C)O[C@@H]21
inactive: [6] 76.2% | [9] 11.6% | [18] 14.1%
active: [1] -5.15% | [2] -24.6% | [3] -55.9% | [4] -45.6% | [5] -94.3% | [7] -63.9% | [8] -95.2% | [10] 5.12% | [11] -46.8% | [12] -66.1% | [13] -56.3% | [14] -79.2% | [15] -62.3% | [16] -87.4% | [17] -91.7%

NN1C(=O)CSC1=S
inactive: [1] 98.5% | [2] 102% | [3] 111% | [4] 96.8% | [5] 105% | [6] 98.6% | [7] 110% | [8] 110% | [9] 101% | [10] 114% | [11] 104% | [12] 93.5% | [13] 100% | [14] 111% | [15] 94.8% | [16] 96.8% | [17] 110% | [18] 106%

COc1cc2nc(Nc3cccc(Cl)c3)nc(N)c2cc1OC
active: [17] -59.3%
inactive: [1] 67.4% | [2] 35.7% | [3] 87.4% | [4] 111% | [5] 72.7% | [6] 114% | [7] 64.5% | [8] 89.2% | [9] 109% | [10] 74.1% | [11] 84.5% | [12] 78.6% | [13] 84.7% | [14] 83.6% | [15] 81.5% | [16] 33.7% | [18] 61.4%

Cc1ccccc1Nc1nc2nonc2nc1Nc1cccc(C)c1C
inactive: [1] 66.8% | [2] 24.4% | [3] 54.3% | [4] 98.9% | [5] 30.3% | [6] 56.6% | [7] 74% | [8] 35.8% | [9] 72.6% | [10] 56.5% | [11] 16.2% | [12] 51.7% | [13] 55.7% | [14] 77% | [15] 43.3% | [16] 43% | [17] 67.5% | [18] 53.8%

N#CC1(C#N)C(c2cccs2)NC(c2cccs2)C1(C#N)C#N (centres undefined)
inactive: [1] 110% | [2] 107% | [3] 101% | [4] 109% | [5] 92.7% | [6] 99.1% | [7] 101% | [8] 98.1% | [9] 104% | [10] 97.6% | [11] 91% | [12] 101% | [13] 107% | [14] 108% | [15] 90.3% | [16] 97.6% | [17] 100% | [18] 100%

c1cc[n+](Cc2c3ccccc3cc3c2ccc2ccccc23)cc1
inactive: [1] 21.2% | [2] 17.6% | [3] 39.8% | [4] 81.1% | [5] 34.4% | [6] 87.9% | [7] 13.7% | [8] 36% | [9] 13.3% | [10] 99.3% | [11] 30.8% | [12] 10.4% | [13] 51% | [14] 57.4% | [15] 31.9% | [16] 58.1% | [17] 42.8% | [18] 35.9%

CN1CCN(CC(=O)Nc2ccc(-c3nc4ccccc4s3)cc2)CC1
active: [1] 6.26%
inactive: [2] 88.1% | [3] 91.3% | [4] 72.9% | [5] 87.3% | [6] 94.2% | [7] 80.6% | [8] 99.2% | [9] 93.7% | [10] 85.6% | [11] 54.1% | [12] 80.7% | [13] 25.4% | [14] 102% | [15] 36.8% | [17] 77.3% | [18] 85.6%

CCCCCCCC(=O)SCC/C=C/[C@@H]1CC(=O)NCc2cccc(n2)C2=N[C@@](C)(CS2)C(=O)N[C@@H](C(C)C)C(=O)N1
inactive: [1] 18.9% | [2] 17.1% | [3] 32.1% | [4] 25.5% | [5] 34.4% | [6] 10.3% | [7] 26% | [8] 22% | [9] 26.2% | [10] 86.7% | [12] 41.4% | [13] 19.6% | [14] 69.3% | [15] 28.3% | [17] 12.6% | [18] 24.9%
active: [11] -7.49% | [16] 2.91%
